Experiment [1] in a line: P-glycoprotein substrates identified in KB-8-5-11 adenocarcinoma cell line, qHTS therapeutic library screen (AID 1346987). Also: nearly all actives have a fitted effect of over 65% in size. Also: potency is read from the fitted curve at half-maximal effect. The essentials: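 Luminescence from CellTiter-Glo, read 5 min after addition, quantified survival of KB-8-5-11 (P-gp-overexpressing) cells exposed to compounds for 72 h. AC50 was derived from concentration-response curves.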
In experiment [2] the test system is Zika virus NS2B-NS3 protease (linked construct). The experiment in a line: Confirmatory screen NINDS AMC qHTS for Zika virus inhibitors (AID 1347152). Also: potency is read from the fitted curve at half-maximal effect; nearly all actives have a fitted effect of over 70% in size. The essentials: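 Enzyme (1 nM, linked construct) was preincubated with compound for 15 minutes at room temperature in 10 mM Tris-HCl pH 8.0 with 0.01% Tween 20. Bz-Nle-Lys-Arg-Arg-AMC was then added to 10 microM, and AMC fluorescence was recorded immediately and after 15 minutes.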
On the technique in general: qHTS replaces the single test concentration by a dilution series.

In experiment [3] the test system is Zika virus NS2B-NS3 protease (unlinked complex). The experiment in a line: Confirmatory screen GU AMC qHTS for Zika virus inhibitors (AID 1347153).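 Also: enzyme at 25 nM with substrate at 10 µM below its Km of 18.3 µM; potency is read from the fitted curve at half-maximal effect; nearly all actives have a fitted effect of over 70% in size.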 The conditions noted are these: Recombinant NS2B-NS3 protease, AMC substrate fluorescence. The gist of the method:
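Unlinked NS2B-NS3 complex (25 nM) in 10 mM Tris-HCl pH 8.0, 0.01% Tween 20 preincubated 15 min with compound, then 10 microM Bz-Nle-KRR-AMC (Km 18.3 µM). Fluorescence change over 15 min, normalized, Hill-fitted.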

Experiment [4] can be described thus: qHTS of pediatric cancer cell lines to identify multiple opportunities for drug repurposing: Primary screen for SJ-GBM2 cells (AID 1347091). Also: potency is read from the fitted curve at half-maximal effect. The conditions noted are these: SJ-GBM2 viability, CellTiter-Glo luminescence, 48 h. The essentials:
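Viability measured as metabolically active cells via CellTiter-Glo luminescence following 48 hours of compound exposure, 11-point dilutions in confirmatory testing. 500-1,000 cells/well plated 5 hours before dosing; controls were DMSO and 2.3 µM bortezomib.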

Experiment [5] in a line: qHTS of pediatric cancer cell lines to identify multiple opportunities for drug repurposing: Primary screen for RD cells (AID 1347104). Also: potency is read from the fitted curve at half-maximal effect; nearly all actives have a fitted effect of over 55% in size. As to conditions: RD rhabdomyosarcoma viability, CellTiter-Glo luminescence, 48 h. The essentials: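 500-1,000 cells/well; 5 h pre-incubation 37 °C/5% CO2; compound pinned; 48 h; CellTiter-Glo, 15 min RT; luminescence. MIPE 11-pt from 0.78 nM, NPC 8-pt from 0.59 nM final. Bortezomib 2.3 µM final as positive control.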

For experiment [6], the system named is Zika virus NS2B-NS3 protease. In words: Primary screen GU AMC qHTS for Zika virus inhibitors (AID 1347154). Also: nearly all actives have a fitted effect of over 70% in size. The gist of the method:
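Unlinked Zika NS2B hydrophilic domain–NS3 protease complex at 25 nM in 10 mM Tris-HCl pH 8.0, 0.01% Tween 20, with an AMC peptide substrate. Fluorescence change (340/450 nm) over 15 min at room temperature, normalized to controls, fitted to 4-parameter Hill.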

The target of experiment [7] is Atrial natriuretic peptide receptor 1 (Homo sapiens) (UniProt P16066). In words: Natriuretic polypeptide receptor (hNpr1) antagonism - Pilot screen (AID 1347049; calls by dose curve;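 also: agonist-evoked cGMP luminescence read 20 min after hNppA addition; series mostly up to about 58 µM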). The gist of the method: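 cGMP-sensor HEK293/hNpr1 cells, 1500/well, plated overnight at 37C. 2% GloSensor reagent, 2 h RT. Compound (23 nL pin transfer) 30 min RT, baseline luminescence pre-read. 0.1 nM hNppA, 20 min RT, post-read.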

The target in experiment [8] is Atrial natriuretic peptide receptor 2 (Homo sapiens) (UniProt P20594). In words: Natriuretic polypeptide receptor (hNpr2) antagonism - Pilot subtype selectivity assay (AID 1347050; calls by dose curve). The essentials:
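Luminescence from a genetically encoded cGMP luciferase biosensor in hNpr2-expressing HEK293 cells is read before and 20 min after adding 1 nM hNppC. Test compounds, in interplate 1:5 titrations, are added 30-50 min ahead of the agonist.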

The target of experiment [9] is Parathyroid hormone/parathyroid hormone-related peptide receptor (Homo sapiens) (UniProt Q03431). In words: qHTS for PTHR1 Agonists: Optimization Screen against the NCGC LOPAC library (AID 1347079).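 Also: GloSensor cAMP luminescence in HEK-293 GP2 cells expressing human PTHR1 with IBMX.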 The gist of the method: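 HEK-293 GP2 cells, PTHR1 + GloSensor cAMP; 3000 cells/well, o/n. Luciferin + IBMX 0.5mM each (stock), 1 hr 37C. Cpd titration, 1 hr 37C. Lum after 15 min RT. Ctrl M-PTH(1-15) top 10uM.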

Experiment [10] deals with N-terminal Xaa-Pro-Lys N-methyltransferase 1 (Homo sapiens) (UniProt Q9BV86). In words: qHTS Assay for Inhibitors of N-terminal methyltransferase 1 (NTMT1): LOPAC validation of the NTMT1 SAHH-coupled ThioGlo3 Assay (AID 1347143).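 Also: SAH from peptide methylation measured as thiol fluorescence via SAHH coupling and ThioGlo3; nearly all actives have a fitted effect of over 70% in size.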 The essentials: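 Steps: dispense 125nM NTMT1; pin-transfer test compounds at several concentrations, with 1uM RCC1-6 peptide as control; incubate 1 min; start with reagent holding 100uM SAM, 10uM SAHH, 15uM ThioGlo3; read at 0 and 30 min.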

Inconclusive results are not listed. Activity calls are given as the source filed them. Unless noted, calls follow the shape of the dose curve; as a rule, active = well fitted curve in the direction sought with a large enough effect; inconclusive = small, poorly fitted or top-dose-only effect, or another doubt; inactive = no such curve, though single readings can be large; an effect the other way counts as inactive or inconclusive.

Experimental findings from PubChem BioAssay (NCATS) are described below.

Chain of Atrial natriuretic peptide receptor 2 (Homo sapiens) (P20594 whole entry, looked up): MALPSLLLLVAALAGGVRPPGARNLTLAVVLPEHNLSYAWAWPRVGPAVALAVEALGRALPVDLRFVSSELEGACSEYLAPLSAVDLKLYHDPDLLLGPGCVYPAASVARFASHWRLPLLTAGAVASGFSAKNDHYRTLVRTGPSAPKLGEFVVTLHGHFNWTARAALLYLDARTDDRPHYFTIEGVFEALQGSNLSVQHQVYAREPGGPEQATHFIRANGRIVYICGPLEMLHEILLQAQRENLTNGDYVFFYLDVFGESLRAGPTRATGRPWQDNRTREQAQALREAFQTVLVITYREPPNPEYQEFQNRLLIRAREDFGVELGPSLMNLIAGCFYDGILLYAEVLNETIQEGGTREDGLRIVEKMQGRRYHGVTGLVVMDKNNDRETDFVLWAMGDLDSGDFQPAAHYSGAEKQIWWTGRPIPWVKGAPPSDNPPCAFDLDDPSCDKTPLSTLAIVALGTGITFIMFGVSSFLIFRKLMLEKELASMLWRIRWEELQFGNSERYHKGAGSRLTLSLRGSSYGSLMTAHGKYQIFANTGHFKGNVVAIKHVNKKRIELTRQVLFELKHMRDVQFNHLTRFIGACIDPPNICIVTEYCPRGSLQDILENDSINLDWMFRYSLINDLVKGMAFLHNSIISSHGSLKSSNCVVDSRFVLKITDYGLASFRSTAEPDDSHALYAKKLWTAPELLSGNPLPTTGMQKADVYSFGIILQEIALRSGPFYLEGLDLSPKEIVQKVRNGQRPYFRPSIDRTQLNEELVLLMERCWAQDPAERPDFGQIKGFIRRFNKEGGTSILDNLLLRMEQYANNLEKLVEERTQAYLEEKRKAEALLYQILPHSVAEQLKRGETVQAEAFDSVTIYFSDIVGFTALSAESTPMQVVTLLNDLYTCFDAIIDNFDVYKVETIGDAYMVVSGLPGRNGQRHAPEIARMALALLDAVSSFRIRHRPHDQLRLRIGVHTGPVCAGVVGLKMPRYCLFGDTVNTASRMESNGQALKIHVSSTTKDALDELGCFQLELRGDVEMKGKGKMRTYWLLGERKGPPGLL
Chain of N-terminal Xaa-Pro-Lys N-methyltransferase 1 (Homo sapiens) (Q9BV86 whole entry, looked up): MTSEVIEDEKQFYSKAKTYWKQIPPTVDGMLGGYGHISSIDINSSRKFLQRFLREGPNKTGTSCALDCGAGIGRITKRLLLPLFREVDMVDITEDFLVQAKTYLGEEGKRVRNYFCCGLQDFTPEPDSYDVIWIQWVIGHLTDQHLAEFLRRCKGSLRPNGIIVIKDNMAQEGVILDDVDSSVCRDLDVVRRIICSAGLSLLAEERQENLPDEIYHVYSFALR
Chain of Parathyroid hormone/parathyroid hormone-related peptide receptor (Homo sapiens) (Q03431 whole entry, looked up): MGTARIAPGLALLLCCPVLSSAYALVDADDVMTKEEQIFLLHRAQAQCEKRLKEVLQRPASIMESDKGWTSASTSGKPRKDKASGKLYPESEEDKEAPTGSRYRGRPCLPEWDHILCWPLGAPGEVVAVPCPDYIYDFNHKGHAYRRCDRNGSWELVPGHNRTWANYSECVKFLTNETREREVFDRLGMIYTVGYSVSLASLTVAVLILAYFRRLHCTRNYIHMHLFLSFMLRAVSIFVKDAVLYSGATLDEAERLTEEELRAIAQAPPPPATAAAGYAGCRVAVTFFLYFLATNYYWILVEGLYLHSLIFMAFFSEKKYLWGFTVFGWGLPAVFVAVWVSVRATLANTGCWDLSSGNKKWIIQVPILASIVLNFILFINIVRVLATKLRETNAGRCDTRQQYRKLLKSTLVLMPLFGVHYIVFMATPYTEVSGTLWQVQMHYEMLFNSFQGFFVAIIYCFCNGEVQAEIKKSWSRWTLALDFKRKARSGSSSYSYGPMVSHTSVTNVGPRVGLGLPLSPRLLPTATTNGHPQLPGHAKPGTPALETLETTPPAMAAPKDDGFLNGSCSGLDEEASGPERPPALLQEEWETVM
Chain of Atrial natriuretic peptide receptor 1 (Homo sapiens) (P16066 whole entry, looked up): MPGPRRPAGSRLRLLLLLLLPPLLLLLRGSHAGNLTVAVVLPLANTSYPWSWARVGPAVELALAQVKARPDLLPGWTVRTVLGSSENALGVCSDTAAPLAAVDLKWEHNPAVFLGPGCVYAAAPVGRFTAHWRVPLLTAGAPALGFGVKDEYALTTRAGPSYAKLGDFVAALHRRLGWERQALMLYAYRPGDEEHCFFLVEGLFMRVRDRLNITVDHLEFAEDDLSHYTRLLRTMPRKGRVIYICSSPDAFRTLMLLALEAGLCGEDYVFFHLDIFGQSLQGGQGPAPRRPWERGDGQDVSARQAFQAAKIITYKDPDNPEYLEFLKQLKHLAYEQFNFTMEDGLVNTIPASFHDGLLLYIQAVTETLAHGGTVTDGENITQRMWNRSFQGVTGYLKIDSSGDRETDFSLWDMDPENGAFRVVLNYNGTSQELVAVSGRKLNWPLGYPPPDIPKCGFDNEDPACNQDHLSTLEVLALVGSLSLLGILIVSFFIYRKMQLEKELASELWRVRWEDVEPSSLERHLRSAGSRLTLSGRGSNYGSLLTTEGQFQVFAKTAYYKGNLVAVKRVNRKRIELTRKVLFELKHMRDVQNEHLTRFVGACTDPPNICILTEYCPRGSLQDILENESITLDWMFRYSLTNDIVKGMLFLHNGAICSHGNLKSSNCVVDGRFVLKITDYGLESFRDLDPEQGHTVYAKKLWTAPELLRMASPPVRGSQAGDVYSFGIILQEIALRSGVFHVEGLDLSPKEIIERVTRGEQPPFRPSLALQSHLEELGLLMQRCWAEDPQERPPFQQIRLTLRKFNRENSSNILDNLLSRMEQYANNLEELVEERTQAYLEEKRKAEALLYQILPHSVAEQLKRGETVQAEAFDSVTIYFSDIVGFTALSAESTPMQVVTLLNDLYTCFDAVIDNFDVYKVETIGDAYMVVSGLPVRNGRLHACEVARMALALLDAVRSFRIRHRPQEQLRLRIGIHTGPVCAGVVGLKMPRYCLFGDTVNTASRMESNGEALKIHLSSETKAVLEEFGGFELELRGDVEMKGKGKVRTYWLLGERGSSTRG

For the molecule `Cc1ccc(CNc2ncnc3ccc(-c4ccc(CO)o4)cc23)o1`, in experiment [1], the Potency entry is “inactive”.

With `O=S(=O)(Nc1cc(Cl)c(Oc2cnc3ccccc3c2)c(Cl)c1)c1ccc(Cl)cc1Cl`, in experiment [2], the Potency was 13.9 µM (active).

For the molecule `CCN1CCCC1CNC(=O)c1cc(S(=O)(=O)CC)ccc1OC` (stereo unspecified), the Potency result in experiment [1] is “inactive”.

`O=C(O)c1ccc(S(=O)(=O)N(Cc2ccc(OC(F)(F)F)cc2)c2ncc(C(F)(F)F)cc2Cl)cc1`: the Potency entry in experiment [1] is “inactive”. The Potency in [2] is 49.4 µM (active); in experiment [3], 44.1 µM (active).

On to `CC(C)c1cc(-c2ccc(F)c3ccccc23)nc(N)n1`, for which the Potency entry in experiment [1] was “inactive”.

For the molecule `N#Cc1ccc(N2N=C3c4ccc(C(=O)O)cc4CC[C@@H]3[C@@H]2C2CCCC2)cc1Cl`, the Potency in experiment [2] is 8.79 µM (active); in experiment [3], 15.6 µM (active).

In the case of `Oc1cccc(-c2c3nc(c(-c4cccc(O)c4)c4ccc([nH]4)c(-c4cccc(O)c4)c4nc(c(-c5cccc(O)c5)c5ccc2[nH]5)CC4)C=C3)c1`, the Potency in experiment [4] was 21.1 µM (active); in experiment [5], 26.6 µM (active).

Consider `Cc1c(F)ccc(C(=O)Nc2cc([N+](=O)[O-])ccc2N2CCN(C)CC2)c1Cl`, for which the Potency entry in experiment [1] is “inactive”.

For the molecule `CC#C[C@@H](CC(=O)O)c1ccc(OCc2ccc(CN3CCC4(C=Cc5ccccc54)CC3)s2)cc1`, the values for the Potency in experiment [2] and in experiment [3] were 35 µM (active) and 39.3 µM (active), respectively.

Turning to `CC[C@H]1OC(=O)[C@H](C)[C@@H](O[C@H]2C[C@@](C)(OC)[C@@H](O)[C@H](C)O2)[C@H](C)[C@@H](O[C@H]2O[C@H](C)C[C@H](N(C)C)[C@H]2O)[C@](C)(O)C[C@@H](C)C(=O)[C@H](C)[C@@H](O)[C@]1(C)O`, in experiment [1], the Potency entry is “inactive”.

For the molecule `Fc1ccc(-c2nc(C3CCNCC3)sc2-c2ccnc(NC3CC3)n2)cc1`, the Potency in [1] is 13 µM (active).

As for `CCc1ccccc1OC[C@@H](O)CN[C@H]1CCCc2ccccc21`, in experiment [1], the Potency is 20.6 µM (active). Also, the Potency entry in experiment [6] was “inactive”.

`Cc1ccc(OC[C@H](O)[C@H](C)NC(C)C)c2c1CCC2`: the Potency result in [1] and in experiment [6] was “inactive” in each case.

With `NCCCC(=O)O`, the Potency entry in experiment [1] and in [8] was “inactive” each time. For the same molecule, the result in experiment [7], in experiment [9] and in experiment [10] was inactive.

Consider `CC#C[C@@H](CC(=O)O)c1ccc(OCc2cccc(-c3ccc(C(F)(F)F)cc3)c2)cc1`, for which the Potency entry in experiment [1] is “inactive”. Further, the Potency in experiment [2] is 12.4 µM (active); in [3] it was 13.9 µM (active).

As for `CCC(C)CC(=O)OC1C(=O)C(CO)=CC(O)C1C(C)C` (stereo unspecified), the Potency in experiment [1] is 7.31 µM (active).

On to `COc1ccc(-c2ccccc2)cc1NS(=O)(=O)c1cc(Cl)cc(Cl)c1O`, for which the Potency entry in experiment [1] was “inactive”. Also, the Potency in experiment [2] is 7.64 µM (active).
